Sampled rows, rich in hits. Any-hit rate of the full collection: about 2.8%.
CDK5 inh: blocks human CDK5/p35 kinase activity; Q00535+Q15078; Recombinant CDK5/p35, ADP-Glo luminescence, 60 min; inhibition, % at 10 µM; 330,000 tested, 0.01% active;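 active means highest replicate inhibition of at least 50% and at least 75% of replicates reaching 50%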;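 further: plate controls were DMSO neutral control for no effect and GW8510 at 10 µM for full effect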
PvdQ acylase: blocks Pseudomonas aeruginosa PvdQ acylase activity; purified PvdQ acylase, fluorescence plate reader; inhibition, % at 10 µM; 340,000 tested, 0.063% active; AID 488965; in the data active means inhibition above about 30%, passing the limit was not always enough;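 further: 0% = vehicle neutral wells and 100% = reference inhibitor wells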
dFosB activator: activators of mouse delta FosB homodimer. activation, % at 25 µM. 340,000 tested, 0.99% active. purified delta FosB, TAMRA-CDK5 oligo fluorescence polarization; percent of positive-control signal above neutral wells;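 active means mean activation above about 17%, with every replicate also reaching it, limit read from the data, passing the limit was not always enough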
FGF22 binding: shifts melting point of recombinant human FGF22 | recombinant FGF22 thermal shift, SYPRO orange fluorescence; percent of sucrose octasulfate shift, DMSO zero | activity (Tm shift, normalised), % at 9.99 µM | 340,000 tested, 1.5% active;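 active means mean Tm shift, scaled 0 neutral to 100 positive control, at about 1.3% or above, every replicate too, limit read from the data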
Target sequence (Q9HCT0 whole entry, looked up): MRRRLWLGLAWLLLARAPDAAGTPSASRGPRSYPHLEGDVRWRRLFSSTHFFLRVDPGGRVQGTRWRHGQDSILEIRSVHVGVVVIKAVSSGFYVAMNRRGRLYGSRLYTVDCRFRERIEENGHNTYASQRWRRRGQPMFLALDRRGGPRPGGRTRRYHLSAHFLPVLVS
PglD DTNB: PglD (C. jejuni) enzyme inhibition; AID 602405; purified PglD enzyme, DTNB colorimetric CoA detection; inhibition, % at 12.5 µM; 360,000 tested, 0.098% active; in the data active means inhibition above about 16%, passing the limit was not always enough
SIRT5 block: blocks human SIRT5 desuccinylation of peptide; Q9NXA8; Purified SirT5, succinyl-peptide AMC, trypsin-coupled fluorescence; inhibition, % at 15 µM; 330,000 tested, 1.1% active; AID 652115; in the data active means inhibition above about 15%
Target sequence (Q9NXA8 whole entry, looked up): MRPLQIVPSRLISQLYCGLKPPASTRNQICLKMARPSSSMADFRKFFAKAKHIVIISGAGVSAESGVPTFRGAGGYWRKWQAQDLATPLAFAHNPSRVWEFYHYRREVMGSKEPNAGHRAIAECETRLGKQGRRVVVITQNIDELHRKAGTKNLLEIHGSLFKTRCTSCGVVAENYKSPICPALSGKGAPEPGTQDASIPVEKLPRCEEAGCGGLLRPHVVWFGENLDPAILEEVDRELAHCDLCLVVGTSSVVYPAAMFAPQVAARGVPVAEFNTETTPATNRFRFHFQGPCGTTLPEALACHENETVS
Active calls of the source: *; / = no result shown.

SMILES	CDK5 inh	PvdQ acylase	dFosB activator	FGF22 binding	PglD DTNB	SIRT5 block
COc1cccc(-n2nnc3c(=O)n(CC(=O)Nc4ccccc4C)cnc32)c1	1.6	-13.3	1.2	0.1	9.0	-2.7
O=C(c1cc2c(=O)n3ccccc3nc2s1)N1CCN(Cc2ccccc2)CC1	-1.4	-9.1	-7.5	0.1	0.0	-5.9
COC(=O)Cn1c(C)c(C(C)=O)c(C(C)=O)c1C	-0.5	5.1	3.4	/	0.6	-4.9
O=C(N[C@@H]1CC[C@@H](CCn2cc(-c3ccc(F)cc3)nn2)O[C@@H]1CO)c1cnccn1	/	/	/	-0.1	-3.6	15.1*
C[C@@H]1CCCCO[C@@H](CN(C)Cc2ccc(Cl)c(Cl)c2)[C@@H](C)CN([C@@H](C)CO)C(=O)c2cc(NC(=O)NC3CCCCC3)ccc2O1	/	/	/	-0.8	-4.1	15.9*
CNc1nc(N)c([N+](=O)[O-])c(NC2CCCCC2)n1	0.4	-10.0	-11.9	0.8	2.8	-0.5
COCC(=O)Nc1ccc2c(c1)C(=O)N(C)C[C@@H](OC)[C@H](C)CN(C(=O)C1CCCC1)[C@H](C)CO2	/	/	/	-0.5	-1.9	-1.8
COc1ccc(C(=O)Nc2ccc3c(c2)OC[C@@H](C)N(Cc2cocn2)C[C@@H](C)[C@@H](OC)CN(C)C3=O)cc1	/	/	/	/	-1.9	-1.6
O=C(COC(=O)C1CC(=O)N(Cc2ccccc2)C1)Nc1ccc([N+](=O)[O-])cc1Br (stereo not drawn)	/	/	/	43.1*	-1.2	/
C[C@H]1CN([C@@H](C)CO)C(=O)c2cc(NC(=O)Nc3cccc4ccccc34)ccc2O[C@H]1CN(C)C	/	/	/	0.1	0.1	-5.6
CC=Cc1ccc2n(c1=O)C[C@H]1[C@H](CO)[C@@H](C(=O)NCCOC)[C@@H]2N1Cc1nccs1 (mixture of isomers)	/	/	/	0.0	8.8	-26.7
Cc1cccc(NC(=S)N/N=C/c2cccc(O)c2)c1C	-1.3	-1.7	-11.2	0.1	-1.9	0.0
O=S(=O)(N[C@@H]1CC[C@H](CCn2cc(-c3ccccn3)nn2)O[C@H]1CO)c1cccc(F)c1	/	/	/	0.2	-2.7	0.0
C[C@@H]1CN([C@H](C)CO)C(=O)c2cc(NS(=O)(=O)c3cccs3)ccc2O[C@@H]1CN(C)Cc1ccc2c(c1)OCO2	/	/	/	0.0	-0.3	-6.1
Cn1c(-c2csc(-c3ccccc3)n2)n[nH]c1=S	-0.6	7.7	2.1	43.8*	3.6	0.1
C[C@H]1CN([C@@H](C)CO)C(=O)Cc2cc(NC(=O)Nc3ccc(C(F)(F)F)cc3)ccc2O[C@H]1CN(C)S(=O)(=O)c1ccccc1	/	/	/	0.0	1.1	5.3
Cc1ccccc1NC(=S)N/N=C/c1ccc(O)cc1O	2.2	-2.6	1.1	0.6	3.0	15.8*
CCNC(=O)OCc1cn(-c2ccccc2)nn1	4.2	7.6	3.5	43.6*	/	-2.8
COc1ccccc1Nc1nc(-c2ccccc2)nc2ccccc12	2.9	-6.2	-3.6	-0.1	/	-1.1
O=[N+]([O-])c1ccc(O)c(C=Nc2cccc3ccccc23)c1	-0.5	-13.8	2.3	/	0.0	-2.2
O=C(NCC[C@H]1CC[C@H](NS(=O)(=O)Cc2ccccc2)[C@@H](CO)O1)C1CCCC1	/	/	/	-0.1	0.2	15.0
CCN=c1scc(C)n1/N=C/c1cc(Br)c(O)c(Br)c1	2.5	-6.5	-15.2	43.1*	/	-2.1
CN1C[C@@H](O)COC[C@@H]2O[C@@H](CC(=O)N3CCN(c4ccccc4)CC3)CC[C@H]21	/	/	/	-0.2	0.6	5.0
Cc1ccc(C2(C)NC(=O)N(CC(=O)c3ccc4c(c3)OCCO4)C2=O)cc1 (stereo not drawn)	1.2	-8.7	-4.9	-0.2	3.4	-0.7
O=C1NC(Cc2c[nH]c3ccccc23)C(=O)N1Cc1cccc2ccccc12 (stereo not drawn)	-1.2	5.3	-8.3	43.4*	4.8	-1.8
SMILES	CDK5 inh	PvdQ acylase	dFosB activator	FGF22 binding	PglD DTNB	SIRT5 block
N#Cc1c(-c2ccccc2)nc(SCC(=O)Nc2ccccc2F)[nH]c1=O	-1.5	-15.4	1.6	1.9*	5.0	0.6
CCCNc1c(NS(=O)(=O)c2ccc(Br)cc2)c(=O)oc2ccccc12	/	-5.0	45.7*	-0.5	1.5	10.2
COc1ccc2c3c([nH]c2c1)[C@@H](CO)N(C(=O)C1CCCCC1)CC31CCN(C(=O)c2ccncc2)CC1	/	/	/	-0.1	/	2.6
O=C1CCCCC1C(O)(C(=O)c1ccccc1)c1ccccc1 (stereo not drawn)	/	/	/	43.3*	-1.6	/
CC(C)Oc1ccc(Nc2ncnc3ccccc23)cc1	1.2	31.3*	-9.7	0.2	/	4.0
C[C@@H]1CN([C@@H](C)CO)C(=O)c2cccc(NS(=O)(=O)c3cn(C)cn3)c2O[C@H]1CN(C)C(=O)Nc1cccc2ccccc12	/	/	/	0.0	2.0	29.3*
COC(=O)c1ccc(COc2ccc(C)cc2[N+](=O)[O-])o1	-0.3	-13.3	5.1	0.0	-1.9	0.6
Cc1cnc(C(=O)NCc2ccc(Cl)cc2Cl)cn1	-1.0	-12.2	-15.5	43.3*	/	2.2
CCC(NC(=O)NCc1ccccc1)(C(F)(F)F)C(F)(F)F	2.0	-23.9	-8.4	-0.2	/	30.5*
COCC(=O)N1C[C@H](C)[C@H](OC)CN(C)C(=O)c2cc(NC(=O)c3cc(C)on3)ccc2OC[C@@H]1C	/	/	/	-0.2	0.6	-1.5
CC(=O)N1[C@H](CO)[C@H](c2ccc(C3=CCCC3)cc2)[C@H]1CNC(=O)CC1CC1	/	/	/	/	/	-0.6
N#C/C(=C\c1ccc(O)c(Br)c1)C(=O)NCc1ccccc1	2.0	-2.3	-7.8	/	/	-2.1
N#C[C@@H]1[C@H](c2ccccc2-c2cccc(F)c2)[C@H](CO)N1C(=O)C1CCC1	/	/	/	-0.2	/	1.0
CC(C)Cc1ccc(-c2cc3nc(NCCc4ccc(S(N)(=O)=O)cc4)ccn3n2)cc1	/	/	/	-0.2	4.2	19.6*
COc1ccc(/C=N/Nc2cc(N(C)C)nc(N(C)C)n2)cc1	-1.0	-2.5	5.1	0.0	/	2.0
O=C(CN(c1ccc2c(c1)OCCO2)S(=O)(=O)c1ccccc1)N1CCN(Cc2ccccc2)CC1	-1.6	-9.6	-5.4	43.5*	-5.3	0.7

Screening results (PubChem)
